# A selection: hits, their analogues and other compounds. The true share with any hit is near 9.4%.
# FLuc counter = qHTS profiling assay for firefly luciferase inhibitor/activator using purifed enzyme and Km concentrations of substrates (counterscreen for miR-21 project); 360,000 compounds, 6.9% hits; purified FLuc, Km substrates, luminescence inhibition; Potency, µM (highest dose often 57.5 µM), for inactives: at the highest dose activity change, negative = inhibition, hits mostly inhibitors; AID 588342, 2011; Luciferin 4-monooxygenase (Photinus pyralis), P08659;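 also: plate controls were vehicle for no effect and reference inhibitor for full effect; nearly all actives have a fitted effect of over 55% in size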
# Target sequence (P08659 whole entry, looked up): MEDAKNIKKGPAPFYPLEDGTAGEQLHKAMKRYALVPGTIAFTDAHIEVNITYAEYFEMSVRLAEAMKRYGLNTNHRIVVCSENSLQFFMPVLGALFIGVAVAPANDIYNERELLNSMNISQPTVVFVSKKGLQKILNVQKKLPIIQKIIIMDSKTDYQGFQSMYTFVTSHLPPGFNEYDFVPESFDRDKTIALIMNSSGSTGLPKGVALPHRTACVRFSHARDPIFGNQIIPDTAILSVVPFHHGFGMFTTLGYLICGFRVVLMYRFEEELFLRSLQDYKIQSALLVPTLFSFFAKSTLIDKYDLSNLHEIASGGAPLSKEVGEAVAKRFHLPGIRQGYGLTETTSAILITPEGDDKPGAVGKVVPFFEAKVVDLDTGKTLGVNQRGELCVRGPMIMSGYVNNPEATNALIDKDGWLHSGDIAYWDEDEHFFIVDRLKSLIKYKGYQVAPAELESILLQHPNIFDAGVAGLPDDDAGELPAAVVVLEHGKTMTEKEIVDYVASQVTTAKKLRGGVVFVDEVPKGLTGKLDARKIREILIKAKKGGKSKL
#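 Biochemical qHTS of compounds, final roughly 60 µM downward over six points, against 10 nM purified firefly luciferase using Km concentrations of substrates (10 uM D-luciferin, 10 uM ATP) in Tris acetate pH 7.5 buffer; luminescence output.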
# ELG1 genotoxic = qHTS screen for small molecules that induce genotoxicity in human embryonic kidney (HEK293T) cells expressing luciferase-tagged ELG1; HEK293T ELG1-luciferase reporter, luminescence, 16 h; Potency, µM (doses to about 46 µM), for inactives: at the top dose activity change, positive = activation, most hits filed as activators; 330,000 compounds, 1.3% hits; also: % of control where 0% means no effect; nearly all actives have a fitted effect of over 60% in size
#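 Genotoxic stress is detected as increased luminescence from luciferase-tagged ELG1 in HEK293T cells, measured with ONE-Glo after a 16 hr treatment at 37 °C.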
# SMN2 splice up = qHTS Assay for Enhancers of SMN2 Splice Variant Expression; HEK293 SMN2-luciferase splicing reporter, luminescence, 30-36 h; Potency, µM (series often up to 46.1 µM), for the others: top-dose activity change, positive = activation, usual class: activators; 210,000 compounds, 2.8% hits; AID 1458, 2008; also: % of control where 0% means no effect; nearly all actives have a fitted effect of over 55% in size
#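 HEK293 cells carry an SMN2 minigene-luciferase reporter in which exon 7 inclusion puts luciferase in frame. Cells were seeded at 2000 cells/well, attached for 10-12 hours, then exposed to compounds for 30-36 hours at 37C before ONE-Glo luminescence.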
# NPC1 promoter act = qHTS Assay for NPC1 Promoter Activators; Huh7 NPC1 promoter luciferase reporter, 24 h; Potency, µM (series often up to 9.22 µM), without a hit: at the top dose activation, usual class: activators; 320,000 compounds, 2.4% hits; also: % of control where 0% means no effect; nearly all actives have a fitted effect of over 60% in size
#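 In 1536-well qHTS, Huh7 cells harboring an NPC1 promoter–luciferase construct received compound for 24 h; activation was quantified by luminescence following luciferase reagent addition.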
# Rab9 promoter act = qHTS Assay for Rab9 Promoter Activators; Huh7 Rab9 promoter-luciferase reporter, luminescence, 24 h; Potency, µM (titrated, usually from 9.22 µM), without a hit: top-dose activation, negative = inhibition, actives largely listed as activators; 320,000 compounds, 2.8% hits; also: % of control where 0% means no effect; nearly all actives have a fitted effect of over 60% in size
#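 Huh7 cells stably carrying Rab9 promoter–luciferase reporter, plated 1500 cells/well, compound added after 2 h and incubated 24 h at 37 °C; luciferase luminescence then read after 10 min with detection reagent.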
# ELG1 DNA repair = qHTS screen for small molecules that inhibit ELG1-dependent DNA repair in human embryonic kidney (HEK293T) cells expressing luciferase-tagged ELG1; 330,000 compounds, 2.3% hits; AID 504467, 2011; HEK293T ELG1-luciferase reporter, luminescence, 16 h; DNA damage induced by 5-fluorouridine; Potency, µM (series often up to 46.1 µM), inactives show at the top dose activity change, negative = inhibition, hits mostly inhibitors; also: % is scaled to controls: 0 for no effect and ±100 for the full control effect; nearly all actives have a fitted effect of over 55% in size
#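 Luminescence from the luciferase reporter, measured 30 min after ONE-Glo reagent at room temperature, was the read-out. Beforehand, 2,000 cells per well were exposed for 16 hr at 37 °C to 5-fluorouridine together with compound or vehicle.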
# * hit, by the source's call; ? = inconclusive; . = no result given; [ ] = remark or other dose. Calls follow the shape of the dose curve; as a rule, active = well fitted curve in the direction sought with a large enough effect; inconclusive = small, poorly fitted or top-dose-only effect, or another doubt; inactive = no such curve, though single readings can be large; an effect the other way counts as inactive or inconclusive. Potency is read from the fitted curve at half-maximal effect.
SMILES,FLuc counter,ELG1 genotoxic,SMN2 splice up,NPC1 promoter act,Rab9 promoter act,ELG1 DNA repair
Cc1c(C)c(C)c2[nH]c(-c3ccc4c(c3)OCO4)nc2c1C,4.8µM*,-10%,.,19%,17%,8%
Cc1cccc(NC(=O)CSc2nnc(-c3ccccc3C)o2)c1,0%,?,13µM*,?,4µM*,?
Cc1ccc(N(C)C(CNS(=O)(=O)c2ccccc2)c2ccccc2)cc1 (centres undefined),2%,.,-8%,.,.,.
CCC(C)NC(=S)Nc1ccccc1 (centres undefined),6%,-4%,.,1%,-6%,?
C/C(=N\NC(=O)c1ccccc1Cl)c1ccccn1,24µM*,15µM*,.,23%,-21%,?
COc1ccc(NC(=O)c2cccs2)cc1O,15µM*,?,?,?,?,?
CCCOc1ccc(CSc2nc3ccccc3[nH]2)cc1,2.1µM*,?,20%,25%,?,?
CCOC(=O)c1c(N)sc(C(=O)OCCOC)c1C,?,1%,5%,29%,?,?
O=C(N=Nc1c(O)n(Cc2ccccc2)c2ccccc12)c1ccc(O)cc1,0.95µM*,?,?,?,?,?
O=C(CSc1ncn[nH]1)Nc1nc(-c2ccccc2)ns1,?,?,11%,14%,16%,19%
Cc1ccc(S(=O)(=O)Nc2ccc(-c3cn4ccc(C)cc4n3)cc2)cc1,?,-4%,.,-2%,12%,-29%
COc1ccc(NC(C#N)c2ccc(OC)cc2)cc1 (centres undefined),3µM*,?,-4%,-1%,0%,-7%
COc1ccc(-c2nc(NC(=O)C3CC(=O)N(Cc4ccco4)C3)sc2C)cc1 (centres undefined),-2%,-4%,.,-2%,-16%,0%
Cc1ccc(CCNC(=O)c2cc3cc(S(=O)(=O)N4CCCCC4)ccc3n2C)cc1,3%,.,.,.,.,.
CCOc1ccc(Nc2nc(N3CCCC3)nc(N3CCN(c4ccc(OC)cc4)CC3)n2)cc1,0%,-5%,-9%,-3%,-3%,8%
CC(C(=O)O)c1ccc(N2Cc3ccccc3C2=O)cc1 (centres undefined),0.27µM*,11%,1.3µM*,0.089µM*,0.32µM*,?
COc1ccc2ncc(S(=O)(=O)c3ccccc3)c(N3CCN(c4ccccc4)CC3)c2c1,-1%,0%,-11%,1%,-2%,16µM*
CCOC(=O)c1c(C)[nH]c(C)c1C(=O)CSc1nnc(-c2ccncc2)n1Cc1ccccc1,0%,-9%,-8%,5%,23%,?
COc1ccc(C(=O)NCC(c2ccc3c(c2)OCO3)N2CCN(c3ccccc3F)CC2)cc1 (centres undefined),-4%,.,.,.,.,.
Cc1ccc2c(c1)N=C(c1ccc(Cl)cc1)CO2,1.7µM*,?,22µM*,3.5µM*,2.5µM*,?
COc1ccc(NC(=O)CN2C(=O)C(c3ccc(C(C)(C)C)cc3)=NC2(C)C)cc1Cl,-27%,.,6%,.,.,.
CC(=O)N1CCCc2cc(S(=O)(=O)N(C)CC(=O)Nc3cccc(C)c3C)ccc21,-8%,.,.,.,.,.
C/C(=N/Nc1ccccc1[N+](=O)[O-])c1ccc(C)c([N+](=O)[O-])c1,-1%,9%,.,3.2µM*,?,19%
N/C(=N\OC(=O)/C=C/c1ccccc1)c1cccnc1,12µM*,?,2%,0%,11%,?
COc1ccc(/C=N/NC(=O)c2cccnc2)cc1CN1CCN(c2ccc(F)cc2)CC1,-7%,-6%,-6%,-1%,-3%,?
SMILES,FLuc counter,ELG1 genotoxic,SMN2 splice up,NPC1 promoter act,Rab9 promoter act,ELG1 DNA repair
CC(=O)Nc1ccc(NC2=C/C(=N/S(=O)(=O)c3cccs3)c3ccccc3C2=O)cc1,?,-16%,-70%,-35%,-47%,1.6µM*
CCCCC(=O)Nc1cccc(NC(=O)c2cccc(Br)c2)c1,-17%,-13%,10%,-7%,-13%,7.3µM*
O=C(CSc1nnc(-c2ccccn2)o1)Nc1ccccc1,-16%,?,11µM*,2.5µM*,2.5µM*,?
CCOc1ccc(C(=O)NC(=S)Nc2cccc(S(=O)(=O)NC3=NCCC3)c2)cc1,12µM*,?,0%,-20%,-4%,8%
CCOC(=O)CSC1=NC(=O)/C(=C\c2ccc(OC(C)=O)cc2)S1,19µM*,?,19%,-7%,-8%,?
O=C(c1cc(-c2ccc(O)cc2)on1)N1CCN(c2ccccc2)CC1,?,-14%,-18%,-1%,7%,-11%
CCOc1ccc(NC(=O)c2cc(OC)nc3ccccc23)cc1,-10%,18%,.,-18%,-25%,?
O=C(Nc1ccc(F)cc1)C1CCN(c2nc3ccccc3n3cccc23)CC1,3%,.,.,.,.,.
C=CCNC(=S)NNC(=O)COc1ccc2cc(Br)ccc2c1,-2%,?,11µM*,?,3.2µM*,?
O=C(c1cc(-c2ccc(O)cc2)on1)N1CCN(c2ccc(F)cc2)CC1,?,-3%,.,0%,-1%,?
COc1cc2ccccc2cc1C(=O)NC(=S)Nc1ccc(C(=O)O)cc1,?,12%,.,26%,?,17%
NC(=O)c1cc2c3ccccc3ccn2c1-c1ccccc1,21µM*,12µM*,.,-2%,-15%,?
Cc1ccc(-n2nc(C)c3c2OC(N)=C(C#N)C3c2ccco2)cc1 (centres undefined),1.7µM*,8%,15%,2%,17%,?
COc1cccc(NC(=O)c2ccc3c(O)c(S(=O)(=O)c4ccccc4)c(=O)[nH]c3c2)c1,19µM*,0%[9.26 µM],.,2%,0%,12%
COc1ccc(-c2csc(C)n2)cc1OC,?,14%,-13%,2%,8%,?
CCOC(=O)c1sc(NC(=O)c2nc3nc(C)cc(C(F)F)n3n2)c(C(=O)OC(C)C)c1C,-3%,.,-7%,.,.,.
COc1ccc(-c2noc(CN(C(=O)COc3cc(C)c(Br)c(C)c3)C(C)C)n2)cc1,5%,.,11%,.,.,.

# Assay outcomes deposited in PubChem by National Center for Advancing Translational Sciences (NCATS).
